Assay [1] can be described thus: qHTS assay for small molecules that induce genotoxicity in human embryonic kidney cells expressing luciferase-tagged ATAD5 (AID 651632). Further: nearly all actives have a fitted effect of over 15% in size. The essentials: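 ATAD5-luc HEK293T, 2,000 cells/well; cpd or DMSO pin-transferred; 16 hr, 37C/5% CO2; Amplite 30 min RT; luminescence.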
Assay [2] in a line: qHTS assay for small molecule agonists of the p53 signaling pathway - cell viability (AID 651633; calls by dose curve; further: potency means the concentration at half of the fitted maximal effect; nearly all actives have a fitted effect of over 30% in size). The gist of the method:
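p53RE-bla cells were treated with compound for 16 hours at 37 C. Cytotoxicity was then measured as CellTiter-Glo luminescence after 30 min at room temperature.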

Assay [3] is described as follows: qHTS assay for small molecules that induce genotoxicity in human embryonic kidney cells expressing luciferase-tagged ATAD5 - cell viability (AID 651634; calls by dose curve; further: nearly all actives have a fitted effect of over 25% in size; further: potency means the concentration at half of the fitted maximal effect). The essentials:
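Fluorescence from CellTiter-Fluor, reporting protease activity within live cells, served as the viability read-out. HEK293T cells carrying luciferase-tagged ATAD5 had been treated with compound for 15.5 hr at 37C.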

Assay [4] is described as follows: qHTS assay for small molecule disruptors of the mitochondrial membrane potential - cell viability (AID 720634; calls by dose curve;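 further: human HepG2 liver cancer cells; series mostly up to about 83 µM; nearly all actives have a fitted effect of over 20% in size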). The gist of the method:
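Cells: HepG2, 2,000/well, attached overnight. Compound 1 hr, 37 C/5% CO2. +m-MPI dye, +CellTiter-Glo 30 min RT. Readout: luminescence (ATP).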

Assay [5] in a line: qHTS assay to test for compound auto fluorescence at 590 nm (red) in HepG2 cells (AID 720674). The essentials: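 Seeding: 2,000 HepG2 cells/well, MEM/10% FBS, overnight 37 C. Dosing: compound vs DMSO. Incubation: 1 hr, 37 C, 5% CO2. Read: fluorescence 540 ex/590 em, Rose Bengal sodium as red reference.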
The nature of assay [6]: qHTS assay to test for compound auto fluorescence at 535 nm (green) in HepG2 cells (AID 720675).
Assay [7] can be described thus: qHTS assay to test for compound auto fluorescence at 460 nm (blue) in HEK293 cells (AID 720678). The essentials: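 Blue-channel (Ex/Em 405/460 nm) intensity measured in HEK293 cultures after overnight compound exposure at 37C; signal expressed relative to triamterene. Cells plated 2,000 per well in 10% dialyzed FBS medium and allowed 4-5 hr to attach.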
Assay [8] is described as follows: qHTS assay to test for compound auto fluorescence at 590 nm (red) in HEK293 cells (AID 720679). The essentials:
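Red-channel autofluorescence (Ex/Em 540/590 nm; Rose Bengal sodium reference) was measured after overnight 37C, 5% CO2 exposure of attached HEK293 cells, 2,000 per well in medium with 10% dialyzed FBS.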

Assay [9] in a line: qHTS assay to test for compound auto fluorescence at 535 nm (green) in HEK293 cells (AID 720680).
Assay [10] is described as follows: qHTS assay to test for compound auto fluorescence at 460 nm (blue) in HEK293 cell free culture (AID 720681). The gist of the method:
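Compounds were added to cell-free DMEM with 10% FBS and fluorescence read directly. The blue channel used 405 nm excitation and 460 nm emission, with triamterene as the reference fluorophore.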

Assay [11] in a line: qHTS assay to test for compound auto fluorescence at 535 nm (green) in HEK293 cell free culture (AID 720682). The essentials: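 Fluorescein serves as the green reference fluorophore; each compound's intrinsic emission at 535 nm (excitation 485 nm) is reported as an equivalent amount of that dye, measured in serum-containing DMEM without cells.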
Assay [12] is described as follows: qHTS assay to test for compound auto fluorescence at 590 nm (red) in HEK293 cell free culture (AID 720683). The essentials:
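Cell-free wells of DMEM with 10% FBS received compound, and intrinsic fluorescence was read at excitation/emission 540/590 nm. Values expressed as equivalence to Rose Bengal sodium.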

Assay [13] can be described thus: qHTS assay to test for compound auto fluorescence at 590 nm (red) in HepG2 cell free culture (AID 720684). The gist of the method:
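Compound was pinned into wells holding MEM with 10% FBS and no cells, and red fluorescence was read at Ex/Em 540/590 nm. Signal is expressed as auto fluorescence equivalency relative to Rose Bengal sodium.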

Assay [14] in a line: qHTS assay to test for compound auto fluorescence at 460 nm (blue) in HepG2 cell free culture (AID 720685). The gist of the method:
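Compound (23 nL) or DMSO pinned into cell-free MEM with 10% FBS; blue fluorescence read at 405/460 nm excitation/emission, expressed as auto-fluorescence equivalency to triamterene.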

A short description of assay [15]: qHTS assay to test for compound auto fluorescence at 535 nm (green) in HepG2 cell free culture (AID 720686).
A short description of assay [16]: qHTS assay to test for compound auto fluorescence at 460 nm (blue) in HepG2 cells (AID 720687). The essentials: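 HepG2 cells in MEM with 10% FBS, attached overnight at 37 C, were exposed to compound or DMSO for 1 hr at 37 C, 5% CO2. Blue fluorescence was read at 405/460 nm, with triamterene as reference fluorophore.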
Assay [17] deals with Glucocorticoid receptor (Homo sapiens) (UniProt P04150). Briefly: qHTS assay to identify small molecule antagonists of the glucocorticoid receptor (GR) signaling pathway (AID 720692; active means well fitted inhibition curve with a large enough effect in the signal ratio in the repeat runs, not every such curve was filed as active; the % refers to the signal ratio; further: potency means the concentration at half of the fitted maximal effect). The essentials: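 HeLa GR-bla cells; cmpd + dex 5 nM final, 18 h 37 C; LiveBLAzer B/G FRET substrate 2 h RT; fluorescence intensity read. Antagonist mode, qHTS.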
Assay [18] in a line: qHTS assay to identify small molecule antagonists of the glucocorticoid receptor (GR) signaling pathway - cell viability counter screen (AID 720693). Further: nearly all actives have a fitted effect of over 55% in size. Further: potency means the concentration at half of the fitted maximal effect.
The nature of assay [19]: qHTS assay for identifying genotoxic compounds that show differential cytotoxicity against isogenic chicken DT40 cell lines with known DNA damage response pathways - wild type cell line (AID 743012). Further: nearly all actives have a fitted effect of over 60% in size. Further: potency means the concentration at half of the fitted maximal effect. The gist of the method:
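Wild type DT40, 300 cells/well, ~0.5 h settle at 37 C/5% CO2; compounds in DMSO added by pintool; 40 h at 37 C/5% CO2; CellTiter-Glo, 30 min RT; luminescence.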

The nature of assay [20]: qHTS assay for identifying genotoxic compounds that show differential cytotoxicity against isogenic chicken DT40 cell lines with known DNA damage response pathways - Rev3 mutant cell line (AID 743014). Further: nearly all actives have a fitted effect of over 55% in size. Further: potency means the concentration at half of the fitted maximal effect.
A short description of assay [21]: qHTS assay for identifying genotoxic compounds that show differential cytotoxicity against isogenic chicken DT40 cell lines with known DNA damage response pathways - Rad54/Ku70 mutant cell line (AID 743015). Further: nearly all actives have a fitted effect of over 60% in size. Further: potency means the concentration at half of the fitted maximal effect.
Assay [22] can be described thus: qHTS assay to identify small molecule antagonists of the androgen receptor (AR) signaling pathway - cell viability counter screen (AID 743033; further: nearly all actives have a fitted effect of over 45% in size; further: potency means the concentration at half of the fitted maximal effect).
The target of assay [23] is Androgen receptor (Homo sapiens) (UniProt P10275). Kind of assay: qHTS assay to identify small molecule antagonists of the androgen receptor (AR) signaling pathway (AID 743035; active means well fitted inhibition curve with a large enough effect in the signal ratio in the repeat runs, not every such curve was filed as active; the % refers to the signal ratio; further: potency means the concentration at half of the fitted maximal effect). The gist of the method:
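Fluorescence from a beta-lactamase FRET substrate (LiveBLAzer B/G, 2 h, room temperature) measured inhibition of R1881-stimulated signaling in GeneBLAzer AR-UAS-bla HEK293 cells exposed to compound for 16 h at 37C.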

For assay [24] the target is unchanged. Briefly: qHTS assay to identify small molecule agonists of the androgen receptor (AR) signaling pathway (AID 743036; active means well fitted activation curve with a large enough effect in the signal ratio in the repeat runs, with a control signal flat, not every such curve was filed as active; the % refers to the signal ratio). The essentials: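 Fluorescence from a beta-lactamase FRET substrate served as read-out in AR-UAS-bla GripTite HEK293 cells. Cells were treated with DMSO-dissolved compounds for 16 h at 37C, then with LiveBLAzer B/G substrate for 2 h at room temperature.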

Assay [25] shares this target. Kind of assay: qHTS assay to identify small molecule agonists of the androgen receptor (AR) signaling pathway using the MDA cell line (AID 743040; further: nearly all actives have a fitted effect of over 20% in size). The gist of the method:
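MDA-kb2 breast carcinoma cells carrying MMTV-luciferase (responsive to AR and GR), plated 5 h then treated 16 h with compounds at 37C, 0% CO2. Read-out was ONE-Glo luminescence after 30 min at room temperature.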

A short description of assay [26]: qHTS assay to identify small molecule antagonists of the thyroid receptor (TR) signaling pathway - cell viability counter screen (AID 743064). Further: nearly all actives have a fitted effect of over 50% in size. Further: potency means the concentration at half of the fitted maximal effect. The gist of the method:
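Fluorescence from CellTiter-Fluor, added after 23.5 h exposure at 37 °C, reported viability of GH3.TRE-Luc cells co-treated with compound and 1 nM T3. Measured in the same wells as the luciferase TR readout.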

Assay [27] in a line: qHTS assay to identify small molecule antagonists of the thyroid receptor (TR) signaling pathway (AID 743065). Further: potency means the concentration at half of the fitted maximal effect; nearly all actives have a fitted effect of over 55% in size. The gist of the method:
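GH3.TRE-Luc rat pituitary cells (two TREs driving luciferase) were dosed with compound, then stimulated with 1 nM T3 (final) for 23.5 h at 37 C. ONE-Glo luminescence was the read-out, with CellTiter-Fluor fluorescence as the cytotoxicity counter-screen.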

A short description of assay [28]: qHTS assay to identify small molecule antagonists of the estrogen receptor alpha (ER-alpha) signaling pathway - cell viability counter screen (AID 743074; calls by dose curve;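 further: HEK293 cells carrying ER-alpha-UAS-bla reporter stimulated with 17beta-estradiol; potency means the concentration at half of the fitted maximal effect; nearly all actives have a fitted effect of over 45% in size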).
Assay [29] has as its target Estrogen receptor (Homo sapiens) (UniProt P03372). Briefly: qHTS assay to identify small molecule agonists of the estrogen receptor alpha (ER-alpha) signaling pathway (AID 743075; calls by dose curve;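 further: HEK293 GripTite cells with ER-alpha and UAS-driven beta-lactamase reporter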).
Assay [30] can be described thus: qHTS assay to identify small molecule antagonists of the estrogen receptor alpha (ER-alpha) signaling pathway using the BG1 cell line - cell viability counter screen (AID 743081).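 Further: compound given together with 17beta-estradiol as the ER stimulus; series mostly up to about 70 µM; nearly all actives have a fitted effect of over 45% in size.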
The target of assay [31] is Aryl hydrocarbon receptor (Homo sapiens) (UniProt P35869). Briefly: qHTS assay to identify small molecule that activate the aryl hydrocarbon receptor (AhR) signaling pathway (AID 743085).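 Further: HG2L7.5c1 human HepG2 liver cells with stably integrated DRE-driven firefly reporter; series mostly up to about 70 µM; nearly all actives have a fitted effect of over 15% in size.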 The gist of the method:
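Cell line HG2L7.5c1 (human hepatoma, 20× DRE-luc). Plated, 5 h 37C, compound/DMSO added, 24 h 37C. CellTiter-Fluor 30 min 37C → fluorescence; then ONE-Glo 30 min RT → luminescence.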

Assay [32] can be described thus: qHTS assay to identify small molecule that activate the aryl hydrocarbon receptor (AhR) signaling pathway - cell viability counter screen (AID 743086). Further: nearly all actives have a fitted effect of over 45% in size. Further: potency means the concentration at half of the fitted maximal effect. The essentials: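 HepG2-AhR-luc (HG2L7.5c1) cells, 4000/well, treated 24 h at 37 C with compound; viability measured as CellTiter-Fluor fluorescence after 30 min in the same wells as the luciferase read.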
Assay [33] has as its target Peroxisome proliferator-activated receptor gamma (Homo sapiens) (UniProt P37231). Briefly: qHTS assay to identify small molecule agonists of the peroxisome proliferator-activated receptor gamma (PPARg) signaling pathway (AID 743094; active means well fitted activation curve with a large enough effect in the signal ratio in the repeat runs, not every such curve was filed as active; the % refers to the signal ratio). The gist of the method: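 Beta-lactamase FRET fluorescence was the read-out after a 1 h room-temperature substrate step, following 17 h compound treatment at 37C of HEK293H cells expressing a UAS-driven bla reporter responsive to PPARg.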

The target in another assay is Aromatase (Homo sapiens) (UniProt P11511). Kind of assay: qHTS assay to identify aromatase inhibitors (AID 743083). Further: series mostly up to about 70 µM; nearly all actives have a fitted effect of over 55% in size.
The nature of assay [34]: qHTS assay to identify small molecule antagonists of the androgen receptor (AR) signaling pathway using the MDA cell line - cell viability counter screen (AID 743041; further: nearly all actives have a fitted effect of over 45% in size). The gist of the method:
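MDA-kb2 AR-luc cells (MMTV-luciferase, AR/GR responsive) treated with compounds plus R1881 agonist for 16 h at 37C. CellTiter-Fluor added at 15.5 h; fluorescence read after 30 min in the same wells.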

Assay [35] concerns thyroid hormone receptor (rat, GH3 cells). Briefly: qHTS assay to identify small molecule agonists of the thyroid receptor (TR) signaling pathway (AID 743066; calls by dose curve).
Assay [36] deals with Acetylcholinesterase (Homo sapiens) (UniProt P22303). Kind of assay: Acetylcholinesterase (AChE) small molecule antagonists: enzyme-based qHTS assay with human liver microsomes (AID 1347399; calls by dose curve; further: nearly all actives have a fitted effect of over 60% in size). The note with it: Potency: qHTS inhibition; outcome: qHTS inhibition. The gist of the method:
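Recombinant human AChE (50 mU/mL in the enzyme mix) and human liver microsomes (0.25 mg/mL final) were preincubated with compound and NADPH (0.25 mg/mL final) for 30 min at 37 C. Acetylthiocholine/DTNB was then added; thiocholine was read colorimetrically after 10 min at room temperature.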

Our source for the outcome and Potency values is PubChem BioAssay (Tox21).

Values without a mark were called inactive. Records with an inconclusive call do not appear. Activity calls are given as the source filed them. Unless noted, the call rests on the fitted dose curve; in most records, active means well fitted curve in the direction sought with a large enough effect in the repeat runs; inconclusive means weak or mixed curves; inactive means no such curve, though single readings can be large; an effect the other way counts as inactive or inconclusive.

Sequence of Androgen receptor (Homo sapiens) (P10275 whole entry, looked up): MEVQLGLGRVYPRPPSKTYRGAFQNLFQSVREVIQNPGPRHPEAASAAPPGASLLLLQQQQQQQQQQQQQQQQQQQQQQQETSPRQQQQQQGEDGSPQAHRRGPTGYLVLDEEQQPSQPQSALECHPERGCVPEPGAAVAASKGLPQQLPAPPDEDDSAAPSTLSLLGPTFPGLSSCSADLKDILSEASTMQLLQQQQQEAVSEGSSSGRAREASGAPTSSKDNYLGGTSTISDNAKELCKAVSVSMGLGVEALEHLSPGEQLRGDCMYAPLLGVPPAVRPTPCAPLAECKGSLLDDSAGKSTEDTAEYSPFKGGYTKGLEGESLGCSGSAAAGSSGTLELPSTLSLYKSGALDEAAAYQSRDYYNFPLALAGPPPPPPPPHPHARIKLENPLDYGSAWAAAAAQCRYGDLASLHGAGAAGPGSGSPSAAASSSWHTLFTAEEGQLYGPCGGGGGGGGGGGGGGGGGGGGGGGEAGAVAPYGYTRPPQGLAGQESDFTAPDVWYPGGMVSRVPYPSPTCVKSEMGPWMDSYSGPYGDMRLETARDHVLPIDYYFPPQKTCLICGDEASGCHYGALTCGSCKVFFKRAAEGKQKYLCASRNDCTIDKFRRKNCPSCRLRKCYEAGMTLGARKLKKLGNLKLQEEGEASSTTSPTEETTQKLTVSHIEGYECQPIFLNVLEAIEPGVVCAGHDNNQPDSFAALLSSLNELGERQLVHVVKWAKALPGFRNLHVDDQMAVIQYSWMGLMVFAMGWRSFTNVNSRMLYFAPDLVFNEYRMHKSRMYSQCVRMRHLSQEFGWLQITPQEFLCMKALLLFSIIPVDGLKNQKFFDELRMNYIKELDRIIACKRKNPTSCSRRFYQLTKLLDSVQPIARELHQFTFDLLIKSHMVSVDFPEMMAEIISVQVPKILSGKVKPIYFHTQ
Sequence of Aryl hydrocarbon receptor (Homo sapiens) (P35869 whole entry, looked up): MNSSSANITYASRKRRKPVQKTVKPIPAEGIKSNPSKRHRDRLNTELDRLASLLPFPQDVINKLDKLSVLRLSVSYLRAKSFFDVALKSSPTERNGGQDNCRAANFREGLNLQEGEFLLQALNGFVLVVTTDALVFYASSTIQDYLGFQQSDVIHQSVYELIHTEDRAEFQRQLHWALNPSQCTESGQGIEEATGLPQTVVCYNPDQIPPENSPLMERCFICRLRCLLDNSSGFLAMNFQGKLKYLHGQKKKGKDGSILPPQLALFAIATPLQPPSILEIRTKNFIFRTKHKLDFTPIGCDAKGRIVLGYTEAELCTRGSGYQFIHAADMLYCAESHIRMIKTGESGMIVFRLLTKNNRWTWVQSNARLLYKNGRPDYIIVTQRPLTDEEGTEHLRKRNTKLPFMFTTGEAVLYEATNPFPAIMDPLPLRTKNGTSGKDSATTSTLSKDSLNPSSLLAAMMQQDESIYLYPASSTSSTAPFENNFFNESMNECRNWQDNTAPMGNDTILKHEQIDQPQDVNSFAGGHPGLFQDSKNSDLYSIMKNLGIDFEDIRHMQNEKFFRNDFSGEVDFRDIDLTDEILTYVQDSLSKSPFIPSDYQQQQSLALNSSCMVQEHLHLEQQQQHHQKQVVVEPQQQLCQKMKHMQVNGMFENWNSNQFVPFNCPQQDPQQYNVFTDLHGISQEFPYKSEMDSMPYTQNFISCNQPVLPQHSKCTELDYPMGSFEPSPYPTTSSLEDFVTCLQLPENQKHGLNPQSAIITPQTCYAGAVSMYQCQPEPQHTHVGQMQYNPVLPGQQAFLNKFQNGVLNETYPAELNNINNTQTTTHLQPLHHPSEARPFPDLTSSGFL
Sequence of Peroxisome proliferator-activated receptor gamma (Homo sapiens) (P37231 whole entry, looked up): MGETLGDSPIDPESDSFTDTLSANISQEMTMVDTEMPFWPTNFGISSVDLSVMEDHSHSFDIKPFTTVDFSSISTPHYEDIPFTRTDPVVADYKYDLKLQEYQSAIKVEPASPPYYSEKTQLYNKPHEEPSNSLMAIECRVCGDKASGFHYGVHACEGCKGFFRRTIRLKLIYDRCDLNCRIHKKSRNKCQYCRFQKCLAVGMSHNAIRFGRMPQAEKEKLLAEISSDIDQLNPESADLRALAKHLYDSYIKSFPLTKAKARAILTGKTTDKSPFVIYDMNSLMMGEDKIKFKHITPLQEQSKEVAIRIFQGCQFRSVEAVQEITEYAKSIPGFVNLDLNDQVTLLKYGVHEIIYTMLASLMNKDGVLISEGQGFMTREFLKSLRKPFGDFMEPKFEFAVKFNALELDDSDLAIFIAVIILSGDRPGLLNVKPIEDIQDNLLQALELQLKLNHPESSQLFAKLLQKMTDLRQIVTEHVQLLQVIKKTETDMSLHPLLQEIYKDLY
Sequence of Aromatase (Homo sapiens) (P11511 whole entry, looked up): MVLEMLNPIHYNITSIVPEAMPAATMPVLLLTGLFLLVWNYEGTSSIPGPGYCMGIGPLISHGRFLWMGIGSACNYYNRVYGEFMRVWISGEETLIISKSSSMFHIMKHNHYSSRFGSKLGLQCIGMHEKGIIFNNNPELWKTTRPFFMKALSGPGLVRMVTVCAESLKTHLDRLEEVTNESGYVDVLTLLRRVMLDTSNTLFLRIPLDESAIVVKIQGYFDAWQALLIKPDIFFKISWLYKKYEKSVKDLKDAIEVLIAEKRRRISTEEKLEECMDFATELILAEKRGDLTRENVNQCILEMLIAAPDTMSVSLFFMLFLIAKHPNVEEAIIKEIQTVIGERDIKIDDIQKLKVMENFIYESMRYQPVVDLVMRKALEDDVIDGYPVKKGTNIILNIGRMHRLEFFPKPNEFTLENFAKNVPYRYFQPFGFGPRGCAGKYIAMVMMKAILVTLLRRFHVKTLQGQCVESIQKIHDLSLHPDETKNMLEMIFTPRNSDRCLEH
Sequence of Glucocorticoid receptor (Homo sapiens) (P04150 whole entry, looked up): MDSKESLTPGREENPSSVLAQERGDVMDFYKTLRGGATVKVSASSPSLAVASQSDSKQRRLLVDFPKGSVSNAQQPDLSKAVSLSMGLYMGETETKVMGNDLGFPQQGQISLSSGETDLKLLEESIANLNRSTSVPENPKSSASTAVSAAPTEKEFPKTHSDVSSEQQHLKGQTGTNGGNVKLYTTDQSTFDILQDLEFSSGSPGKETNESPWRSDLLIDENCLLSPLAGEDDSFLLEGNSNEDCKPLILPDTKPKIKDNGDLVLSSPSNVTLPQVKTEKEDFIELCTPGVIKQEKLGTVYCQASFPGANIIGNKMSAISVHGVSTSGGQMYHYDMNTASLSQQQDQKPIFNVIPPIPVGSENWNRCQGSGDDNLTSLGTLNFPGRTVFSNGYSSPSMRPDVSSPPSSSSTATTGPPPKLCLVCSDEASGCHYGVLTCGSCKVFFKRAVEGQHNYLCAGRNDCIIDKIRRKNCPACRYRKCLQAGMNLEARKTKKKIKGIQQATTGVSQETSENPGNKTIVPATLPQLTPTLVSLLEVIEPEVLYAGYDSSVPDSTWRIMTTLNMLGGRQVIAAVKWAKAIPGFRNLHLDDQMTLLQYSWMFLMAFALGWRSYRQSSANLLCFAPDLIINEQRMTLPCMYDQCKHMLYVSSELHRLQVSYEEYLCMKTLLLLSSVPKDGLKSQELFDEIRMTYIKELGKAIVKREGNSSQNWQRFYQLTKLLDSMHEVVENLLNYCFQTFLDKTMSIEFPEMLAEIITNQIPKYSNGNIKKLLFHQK
Sequence of Estrogen receptor (Homo sapiens) (P03372 whole entry, looked up): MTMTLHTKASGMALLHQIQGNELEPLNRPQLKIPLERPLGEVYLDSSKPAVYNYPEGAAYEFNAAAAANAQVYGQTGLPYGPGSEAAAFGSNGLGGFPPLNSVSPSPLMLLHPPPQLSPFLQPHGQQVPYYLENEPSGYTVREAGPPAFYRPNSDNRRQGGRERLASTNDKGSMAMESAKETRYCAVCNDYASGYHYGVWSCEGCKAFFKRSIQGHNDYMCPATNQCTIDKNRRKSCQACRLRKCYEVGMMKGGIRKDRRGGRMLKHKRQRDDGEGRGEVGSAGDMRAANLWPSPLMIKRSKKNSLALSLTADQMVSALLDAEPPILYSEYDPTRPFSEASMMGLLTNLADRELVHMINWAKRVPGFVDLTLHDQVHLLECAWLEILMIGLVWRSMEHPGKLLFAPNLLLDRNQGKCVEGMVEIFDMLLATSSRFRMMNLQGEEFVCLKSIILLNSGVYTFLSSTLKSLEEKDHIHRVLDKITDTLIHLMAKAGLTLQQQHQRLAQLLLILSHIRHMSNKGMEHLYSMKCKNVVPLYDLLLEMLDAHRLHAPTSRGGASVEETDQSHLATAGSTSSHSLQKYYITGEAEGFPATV
Sequence of Acetylcholinesterase (Homo sapiens) (P22303 whole entry, looked up): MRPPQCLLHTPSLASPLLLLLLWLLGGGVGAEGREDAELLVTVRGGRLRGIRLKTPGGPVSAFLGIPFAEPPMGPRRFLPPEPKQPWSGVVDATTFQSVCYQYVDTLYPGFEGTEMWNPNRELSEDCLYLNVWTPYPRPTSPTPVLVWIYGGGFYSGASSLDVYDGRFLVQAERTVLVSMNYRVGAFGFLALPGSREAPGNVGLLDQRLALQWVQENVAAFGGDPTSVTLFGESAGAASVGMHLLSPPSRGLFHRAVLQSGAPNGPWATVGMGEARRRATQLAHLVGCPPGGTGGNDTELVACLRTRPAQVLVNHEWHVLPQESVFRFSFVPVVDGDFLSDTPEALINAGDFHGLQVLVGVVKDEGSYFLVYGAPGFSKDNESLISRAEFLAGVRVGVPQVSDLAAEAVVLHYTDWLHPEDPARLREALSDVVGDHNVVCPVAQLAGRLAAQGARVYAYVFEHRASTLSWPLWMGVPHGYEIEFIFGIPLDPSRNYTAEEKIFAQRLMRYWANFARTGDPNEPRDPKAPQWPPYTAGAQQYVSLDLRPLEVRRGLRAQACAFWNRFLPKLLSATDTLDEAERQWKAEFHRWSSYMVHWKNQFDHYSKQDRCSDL

On to `CN1C2CCC1CC(OC(c1ccccc1)c1ccc(Cl)cc1)C2` (stereo not drawn), for which the molecule was called inactive in assay [1], in [4], in assay [5], in assay [6], in assay [7] and in assay [8]. The outcome in [9], in assay [10], in assay [11], in [12], in [13] and in assay [14] was inactive. The molecule was classed as inactive in assay [15], in assay [16], in assay [24], in [25], in assay [31] and in assay [33]. Moreover, the Potency was 29.8 µM (active) in assay [2]; 26.6 µM (active) in [3]; 21.3 µM (active) in assay [17]; 23.9 µM (active) in assay [18]; 2.11 µM (active) in assay [19]; 2.98 µM (active) in assay [20]. The Potency in assay [21] was 4.22 µM (active); in assay [22] it was 15.1 µM (active); in assay [23], 21.3 µM (active); in [26] it was 4.73 µM (active); in [27], 5.96 µM (active); in assay [28] it was 23.9 µM (active). The Potency in assay [32] is 23.7 µM (active). In addition, the Potency result in assay [29] and in assay [30] was “inactive” each time.
Regarding `CC[C@@]1([C@@H]2O[C@@H]([C@H]3O[C@@](O)(CO)[C@H](C)C[C@@H]3C)C[C@@H]2C)CC[C@H]([C@]2(C)CC[C@]3(C[C@H](O)[C@@H](C)[C@@H]([C@@H](C)[C@@H](OC)[C@H](C)C(=O)O)O3)O2)O1` (stereo in doubt), in the assay with Aromatase (Homo sapiens), the Potency result was “inactive”. The outcome in [31] was inactive.
In the case of `O=C(O)c1ccccc1[O-].O=C(O)c1ccccc1[O-].[Zn+2]`, the Potency result in [3], in assay [18], in assay [19], in assay [20], in [21] and in [22] was “inactive” throughout. Moreover, the Potency result in [26], in assay [30] and in assay [32] was “inactive” in each case. The molecule was classed as inactive in assay [11], in [34] and in [35].
Take `CCN(CC)CCNC(=O)c1cc(Br)c(N)cc1OC`: the Potency entry in assay [36] was “inactive”.
